# High-throughput results deposited in PubChem BioAssay by National Center for Advancing Translational Sciences (NCATS).
# This is a sample that favours compounds with a hit; in the whole collection about 19% have one here.
# IL-1B inflam inh: blocks inflammasome-driven IL-1 beta release; 360,000 tested, 4.7% active; activity change, % at 57.5 µM; THP-1 LPS/ATP IL-1B secretion, AlphaLISA, 16 h; hits give low values; in the data active = activity change below about -50%; inconclusive = mostly about -30% to -49%; also: % is scaled to controls: 0 for no effect and ±100 for the full control effect
#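 Secreted IL-1B measured by AlphaLISA bead assay after 16 h compound exposure of THP-1 cells; compounds (final up to 57.5 uM) added 1 h before LPS (250 ng/mL) and ATP (1.25 mM) stimulation; lower signal means less secretion.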
# DT40 TDP1 CPT: DT40-hTDP1 cell growth loss with CPT | 420,000 tested, 12% active | Potency, µM (top dose mostly 46.2 µM), for inactives: at the highest dose activity change, negative = growth inhibition, hits mostly inhibitors | AID 686979 | chicken DT40 Tdp1-/-;hTDP1 cells + 20 nM CPT, ATP luminescence, 48 h; also: potency is read from the fitted curve at half-maximal effect; % is scaled to controls: 0 for no effect and ±100 for the full control effect; nearly all actives have a fitted effect of over 55% in size
#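 Cell growth measured by CellTiter-Glo luminescence after a minimum 48 h, 37 C compound exposure with 20 nM CPT in Tdp1-knockout DT40 cells stably expressing hTDP1, seeded 400/well; qHTS titration format.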
# TDP1 block: inhibitors of human tyrosyl-DNA phosphodiesterase TDP1 | recombinant TDP1, AlphaScreen DNA substrate cleavage | 350,000 tested, 0.28% active | Potency, µM (series often up to 130 µM), without a hit: at the top dose activity change, negative = inhibition, most hits filed as inhibitors | Q9NUW8; also: potency is read from the fitted curve at half-maximal effect; % is scaled to controls: 0 for no effect and ±100 for the full control effect; nearly all actives have a fitted effect of over 40% in size
# Target sequence (Q9NUW8 whole entry, looked up): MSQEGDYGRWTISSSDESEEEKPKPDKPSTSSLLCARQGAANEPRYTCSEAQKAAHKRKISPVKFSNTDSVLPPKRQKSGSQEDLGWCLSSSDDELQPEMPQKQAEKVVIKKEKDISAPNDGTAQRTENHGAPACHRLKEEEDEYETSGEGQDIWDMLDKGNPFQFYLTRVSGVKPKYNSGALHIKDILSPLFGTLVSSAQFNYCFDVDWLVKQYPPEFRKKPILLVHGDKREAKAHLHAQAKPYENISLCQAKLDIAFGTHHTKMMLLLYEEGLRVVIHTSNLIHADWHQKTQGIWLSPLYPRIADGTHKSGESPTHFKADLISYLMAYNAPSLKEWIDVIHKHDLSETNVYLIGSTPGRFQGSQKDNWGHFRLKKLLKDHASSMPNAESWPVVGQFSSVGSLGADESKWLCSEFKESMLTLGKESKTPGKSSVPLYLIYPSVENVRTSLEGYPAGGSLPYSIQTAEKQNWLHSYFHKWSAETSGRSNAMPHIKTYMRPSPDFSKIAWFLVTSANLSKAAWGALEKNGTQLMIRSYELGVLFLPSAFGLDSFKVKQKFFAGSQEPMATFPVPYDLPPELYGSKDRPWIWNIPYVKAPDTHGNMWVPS
#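 Recombinant human Tdp1 (E. coli-expressed, 1 nM final) preincubated with compounds 15 min at room temperature, then 5'-biotin/3'-phosphotyrosine-FITC DNA substrate (15 nM final) added for 5 min. AlphaScreen beads (10 ug/ml final) added 10 min; cleavage lowers signal.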
# DT40 TDP1 no CPT: qHTS for Inhibitors of human tyrosyl-DNA phosphodiesterase 1 (TDP1): qHTS in cells in absence of CPT; DT40 Tdp1-/- hTDP1 cells, no CPT, ATP luminescence, 48 h; Potency, µM (series often up to 46.2 µM), inactives show at the highest dose activity change, negative = growth inhibition, hits mostly inhibitors; 420,000 tested, 15% active; AID 686978, 2013; also: potency is read from the fitted curve at half-maximal effect; % is scaled to controls: 0 for no effect and ±100 for the full control effect; nearly all actives have a fitted effect of over 55% in size
#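 Growth kinetics read by CellTiter-Glo luminescence after ≥48 hr at 37 °C. Cells: DT40 Tdp1-/- stably carrying human TDP1, 400 per well, compound exposure in the absence of CPT (DMSO vehicle).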
# HepG2 viability: kills HepG2 cells in TGF-b inhibitor counter-screen. HepG2 CAGA-GFP viability, ATP luminescence, 18 h. Potency, µM (highest dose often 46.1 µM), without a hit: top-dose activity change, negative = cytotoxicity, most hits filed as cytotoxic. 410,000 tested, 0.76% active. AID 588856; also: potency is read from the fitted curve at half-maximal effect
#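 CellTiter-Glo luminescence gave cytotoxicity after 18 hours at 37 degrees C. The cells were HepG2 CAGA-GFP in 1% FBS DMEM, stimulated with 500 pg/mL TGF-beta after compound addition. %Activity was normalised to no-cell wells (complete cell-killing) and DMSO (no toxicity), and curves were fitted and classified.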
# TGFb SMAD3 inh: inhibitors of TGF-b signaling. HepG2 CAGA-GFP TGF-b/SMAD3 reporter, GFP fluorescence, 18 h; TGF-beta stimulated, 500 pg/mL final. Potency, µM (doses to about 46.1 µM), inactives show top-dose activity, negative = inhibition, hits mostly inhibitors. 410,000 tested, 1.2% active. AID 588855; also: potency is read from the fitted curve at half-maximal effect; % is scaled to controls: 0 for no effect and ±100 for the full control effect; nearly all actives have a fitted effect of over 65% in size
#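 Using HEPG2 CAGA-GFP reporter cells at 1000 cells/well, we pinned test compounds, stimulated with recombinant TGF-beta (500 pg/mL final) and measured total well GFP after 18 h.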
# * marks the source's active call; other numbers are inactive results; ? = inconclusive; nt = no result shown; [ ] = dose if it differs, or a comment. Unless noted, calls follow the shape of the dose curve; as a rule, active = well fitted curve in the direction sought with a large enough effect; inconclusive = small, poorly fitted or top-dose-only effect, or another doubt; inactive = no such curve, though single readings can be large; an effect the other way counts as inactive or inconclusive.
SMILES,IL-1B inflam inh,DT40 TDP1 CPT,TDP1 block,DT40 TDP1 no CPT,HepG2 viability,TGFb SMAD3 inh
CC(Oc1ccccc1)C(=O)N=C1SC2CS(=O)(=O)CC2N1c1cccc(F)c1 (stereo not given),-4,-3%,4%,15%,21%,13%
CC(C)NC(=O)c1c(O)c2cccc3c2n(c1=O)CCC3,0,?,nt,-8%,-29%,-9%
c1ccc(CNc2nc(-c3cccs3)nc3ccccc23)nc1,-77*,?,5%,?,3%,-19%
CCOc1cc(N2C(=O)CC3CS(=O)(=O)CC32)c(OCC)cc1NC(=O)c1ccccc1 (stereo not given),21,?,4%,21µM*,-79%,0%
CCCOC(=O)C1=C(C)N(C)C(=O)NC1c1cc2c(cc1[N+](=O)[O-])OCO2 (stereo not given),6,?,-5%,?,-21%,-15%
CCOC(=O)c1cnc2ccc(Br)cc2c1NCCN1CCOCC1,nt,21µM*,nt,21µM*,-7%,-2%
Cc1cccc(NC(=O)CSC2=Nc3ccccc3C3=NC(CCC(=O)NCc4ccc(F)cc4)C(=O)N23)c1 (stereo not given),nt,-29%,0%,?,0%,-12%
COc1ccc(Cn2ccc3nc(C)c(C(=O)N4CCN(c5ccc(OC)cc5)CC4)cc3c2=O)cc1,nt,23µM*,11%,23µM*,-30%,?
Cc1cc(NC(=O)CSc2nc3ccccc3c(=O)n2C2CCCC2)no1,28,1µM*,3%,0.92µM*,1%,-25%
COC(=O)c1c(C)sc(-c2c(-c3cccc(Cl)c3)[nH]c3c2c(=O)[nH]c(=O)n3C)c1O,nt,?,3%,?,-1%,87%
C[C@@H]1CN(Cc2ccc3c(c2)CN(C(=O)CCc2nc4ccc(F)cc4[nH]2)CCO3)C[C@H](C)O1,nt,3%[9.04 µM],nt,-29%,nt,nt
CCOC(=O)CC1CCCCN1C(=O)c1cc(COc2cccc3cnccc23)on1 (stereo not given),-12,1.6µM*,5%,3.7µM*,-36%,-29%
CCc1ccc(S(=O)(=O)c2nnn3c2nc(N2CCC(C(N)=O)CC2)c2cc(Cl)ccc23)cc1,nt,?,9%,23µM*,-36%,2%
O=C1CCCC2=C1C(c1ccc(Cl)cc1)N=C(Nc1nc3ccccc3o1)N2 (stereo not given),nt,?,1%,?,-1%,0%
O=C(NCCCn1ccnc1)c1ccc(-c2cccc(Cl)c2Cl)o1,-26,18µM*,7%,?,-41%,?
O=S(=O)(c1cnc[nH]1)N1CCc2ccccc21,18,?,3%,23µM*,12%,1%
OCC1OC(C#Cc2ccccc2)C=CC1O (stereo not given),nt,nt,8%[21 µM],nt,nt,nt
Cc1ccc(S(=O)(=O)NCCn2nc(C)cc2C)cc1,3,11%,9%,-6%,1%,18%
CCOC(=O)Cn1nc(-c2ccc(Cl)cc2)ccc1=O,-9,?,-1%,?,-2%,24%
CC(C)NC(=O)C1CCC(Cn2c(=O)c3sccc3n(CC(=O)NCc3ccccc3)c2=O)CC1 (stereo not given),nt,1%,8%,10%,3%,-6%
Cc1ccccc1CC(=O)Nc1ccc2c(c1)c(=O)n(C)n2-c1cccs1,0,?,nt,3.3µM*,-15%,10%
Cc1cccc(-c2cccc(NC(=O)C3CCCN(C(=O)c4cccnc4)C3)c2)c1 (stereo not given),-6,18µM*,6%,15µM*,-20%,?
Cc1cccc(Nc2nc(-c3sc(C)nc3C)cs2)c1,-54*,?,9%,16µM*,-16%,?
Cc1cccc(OCCNc2cc(N3CCN(CCO)CC3)ccc2[N+](=O)[O-])c1,0,?,5%,21µM*,-43%,1%
COc1ccc(C#Cc2ccc(C3=CC(=O)CC(C)(C)C3=O)cc2)cc1,-9,?,nt,16µM*,-31%,-4%
SMILES,IL-1B inflam inh,DT40 TDP1 CPT,TDP1 block,DT40 TDP1 no CPT,HepG2 viability,TGFb SMAD3 inh
CCC(C)NC(=O)CSc1nc2n[nH]c(C)c2c(=N)n1-c1ccc(OC)cc1 (stereo not given),5,16µM*,9%,18µM*,2%,?
O=C(OCc1ccccc1)N1CCOCCN(C(=O)OCc2ccccc2)CCOCC1,-5,26µM*,3%,26µM*,0%,1%
CSc1ccc(CNCc2c(C(=O)O)c(C)n(Cc3ccc(F)cc3Cl)c2C)cc1,nt,?,3%,-21%,-33%,-7%
COc1ccc(CCNC(=O)c2c(C)nn(-c3ccc(F)cc3)c2-n2cccc2)c(OC)c1OC,nt,nt,8%,nt,-28%,-2%
CC(C)(C)n1ncc2c(=O)n(Cc3c(F)ccc(Cl)c3Cl)cnc21,nt,nt,nt,nt,-5%,7%
CCCCCCCCCCCC(=O)[O][Sn]([CH2]CCC)([CH2]CCC)[O]C(=O)CCCCCCCCCCC,nt,-11%,4%,0%,nt,nt
Cc1ccc(-n2nnnc2SCC(=O)N(CC(C)C)c2c(N)n(CC(C)C)c(=O)[nH]c2=O)cc1,-52*,20%,3%,-11%,-4%,-1%
CN(CCO)C(=O)c1cn(C2CCN(Cc3ccc(C(F)(F)F)cc3)CC2)nn1,nt,-14%,nt,-14%,nt,nt
Cn1c(SCC(=O)N2CCOCC2)nc2sc3c(c2c1=O)CCCC3,-4,9.2µM*,5%,23µM*,4%,-15%
COCCNc1oc(/C=C/c2ccc(F)cc2)nc1C#N,nt,4%,-5%,-23%,1%,nt
O=C(NCCN1C(=O)S/C(=C\c2ccc(OC(F)F)cc2)C1=O)c1cnccn1,?,1.8µM*,0%,2.1µM*,-13%,-23%
